Laboratory results taken from PubChem BioAssay (NCI).
The panel holds about 79,000 compounds, 15% with a hit somewhere; the sample as a whole holds those more often. The source made the active and inactive calls. Rule as the data show it: active = growth inhibition above about 70%; inactive = the rest.

Assays:
[1] = NCI Yeast Anticancer Drug Screen. Data for the wt1 strain (AID 149);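 also: 0% = growth of vehicle-treated wt1 cultures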; settings: S. cerevisiae wt1 strain (SPY 50644) growth inhibition, active compounds read high
Procedure, shortened: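 Growth inhibition read against vehicle controls after compound exposure of the wt1 yeast strain.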

[2] = NCI Yeast Anticancer Drug Screen. Data for the rad50EPP+ strain (AID 151);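 also: 0% = growth of vehicle-treated control cultures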; settings: S. cerevisiae rad50 mutant strain, active compounds read high
Procedure, shortened: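 Growth inhibition read against vehicle controls in rad50EPP+ yeast, a strain altered in DNA damage repair, after compound exposure.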

[3] = NCI Yeast Anticancer Drug Screen. Data for the mgt1 strain (AID 153); settings: S. cerevisiae mgt1 mutant growth inhibition, active compounds read high
Procedure, shortened: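 mgt1 yeast grown with test compound; read-out is growth inhibition versus vehicle-treated cultures.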

[4] = NCI Yeast Anticancer Drug Screen. Data for the rad50 strain (AID 155);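 also: 0% = growth of vehicle-only cultures of the same strain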; settings: S. cerevisiae rad50 strain growth inhibition, active compounds read high
Procedure, shortened: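 Readout: growth inhibition relative to vehicle-treated cultures. Compound exposure was carried out in a genetically defined yeast strain deficient in DNA damage repair.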

[5] = NCI Yeast Anticancer Drug Screen. Data for the mec2-1 strain (AID 157); settings: S. cerevisiae mec2-1 strain, active compounds read high
Procedure, shortened: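 Yeast mec2-1 mutant treated with compound. Readout: growth inhibition vs vehicle controls.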

[6] = NCI Yeast Anticancer Drug Screen. Data for the rad14 strain (AID 159);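 also: 0% = growth of vehicle-treated control cultures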; settings: S. cerevisiae rad14 strain growth inhibition, active compounds read high
Procedure, shortened: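 Growth inhibition vs vehicle controls; genetically altered yeast strain (DNA damage repair defect) treated with test compounds.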

[7] = NCI Yeast Anticancer Drug Screen. Data for the sgs1 mgt1 strain (AID 161);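 also: 0% = growth of cultures given vehicle only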; settings: S. cerevisiae sgs1 mgt1 strain, active compounds read high
Procedure, shortened: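 Genetically altered yeast, compound exposure, growth inhibition relative to vehicle.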

[8] = NCI Yeast Anticancer Drug Screen. Data for the CLN2oe strain (AID 163);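 also: 0% = growth of vehicle-only control cultures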; settings: S. cerevisiae CLN2oe strain, active compounds read high
Procedure, shortened: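 Read-out: yeast growth inhibition, expressed relative to vehicle-only controls. The strain bears an engineered cell-cycle alteration.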

[9] = NCI Yeast Anticancer Drug Screen. Data for the cln2 rad14 strain (AID 165);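 also: 0% = growth equal to vehicle treated cultures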; settings: S. cerevisiae cln2 rad14 strain, active compounds read high
Procedure, shortened: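 cln2 rad14 yeast strain; compound exposure; growth inhibition read vs vehicle controls.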

[10] = NCI Yeast Anticancer Drug Screen. Data for the bub3 strain (AID 167); settings: S. cerevisiae bub3 mutant strain, active compounds read high
Procedure, shortened: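 Readout: yeast growth inhibition, expressed relative to vehicle-only wells. The test organism is a mutant strain from a panel with lesions in DNA repair or checkpoint genes.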

[11] = NCI Yeast Anticancer Drug Screen. Data for the wt2 strain (AID 169);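 also: 0% = growth of vehicle-treated yeast cultures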; settings: S. cerevisiae wt2 strain growth inhibition, active compounds read high
Procedure, shortened: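 Read-out: growth inhibition versus vehicle-treated control cultures after compound exposure of the yeast strain.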

[12] = NCI Yeast Anticancer Drug Screen. Data for the mlh1 strain (AID 171);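 also: 0% = growth of vehicle-treated control cultures of the same strain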; settings: S. cerevisiae mlh1 strain growth inhibition, active compounds read high
Procedure, shortened: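 Read-out: growth inhibition versus vehicle controls. Strain: engineered yeast with a defined DNA repair or cell cycle defect, compound-treated.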

[13] = NCI Yeast Anticancer Drug Screen. Data for the sgs1 strain (AID 173);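 also: 0% = growth of vehicle-only control cultures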; settings: S. cerevisiae sgs1 mutant, active compounds read high
Procedure, shortened: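 Read-out: yeast growth inhibition relative to vehicle controls, following compound exposure of a strain with a defined DNA repair/cell cycle alteration.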

[14] = NCI Yeast Anticancer Drug Screen. Data for the mlh1 rad18 strain (AID 175); settings: S. cerevisiae mlh1 rad18 strain growth inhibition, active compounds read high
Procedure, shortened: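 Yeast w/ defined DNA-repair lesions; compound exposure; growth vs vehicle controls → % inhibition.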

[15] = NCI Yeast Anticancer Drug Screen. Data for the rad18 strain (AID 177); settings: S. cerevisiae rad18 mutant growth inhibition, active compounds read high
Procedure, shortened: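 Readout: growth inhibition vs vehicle controls. Cells: genetically altered yeast strain, DNA repair defect.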

[16] = at 5.0 µM (retest, dose inferred, filed as 0.5)
[17] = at 50.0 µM (retest, dose inferred, filed as 5.0)

Measured: growth inhibition

CC1(C)CC(=O)C(/C=N/c2nc(-c3ccc(Br)cc3)cs2)=C(O)C1
inactive: [1]; at 1.2 µM 1% | [1]; at 3.7 µM 4% | [1]; at 11.0 µM 17% | [1]; at 100.0 µM 60% | [2]; at 1.2 µM 5% | [2]; at 3.7 µM 17% | [2]; at 11.0 µM 51% | [3]; at 1.2 µM 4% | [3]; at 3.7 µM 6% | [3]; at 11.0 µM 37% | [4]; at 1.2 µM 3% | [4]; at 3.7 µM 32% | [4]; [16] -4% | [4]; at 11.0 µM 48% | [5]; at 1.2 µM 7% | [5]; at 3.7 µM 11% | [5]; [16] -10% | [5]; at 11.0 µM 35% | [6]; at 1.2 µM 6% | [6]; at 3.7 µM 6% | [6]; at 11.0 µM 36% | [7]; [16] -8% | [8]; at 1.2 µM 1% | [8]; at 3.7 µM 7% | [8]; at 11.0 µM 31% | [9]; [16] 65% | [10]; at 1.2 µM 3% | [10]; at 3.7 µM 3% | [10]; [16] -22% | [10]; at 11.0 µM 24% | [11]; at 1.2 µM 0% | [11]; at 3.7 µM 3% | [11]; at 11.0 µM 29% | [12]; at 1.2 µM 3% | [12]; at 3.7 µM 5% | [12]; at 11.0 µM 30% | [13]; at 1.2 µM 10% | [13]; at 3.7 µM 15% | [13]; at 11.0 µM 49% | [14]; [16] 0% | [15]; at 1.2 µM 2% | [15]; at 3.7 µM 5% | [15]; at 11.0 µM 37%
active: [1]; at 33.0 µM 91% | [2]; at 33.0 µM 95% | [2]; at 100.0 µM 98% | [3]; at 33.0 µM 96% | [3]; at 100.0 µM 98% | [4]; at 33.0 µM 94% | [4]; [17] 96% | [4]; at 50.0 µM 99% | [4]; at 100.0 µM 97% | [5]; at 33.0 µM 96% | [5]; [17] 97% | [5]; at 50.0 µM 97.5% | [5]; at 100.0 µM 98% | [6]; at 33.0 µM 95% | [6]; at 100.0 µM 98% | [7]; [17] 98% | [7]; at 50.0 µM 99.2% | [8]; at 33.0 µM 93% | [8]; at 100.0 µM 97% | [9]; [17] 97% | [9]; at 50.0 µM 98.3% | [10]; at 33.0 µM 96% | [10]; [17] 98% | [10]; at 50.0 µM 98.8% | [10]; at 100.0 µM 98% | [11]; at 33.0 µM 93% | [11]; at 100.0 µM 98% | [12]; at 33.0 µM 96% | [12]; at 100.0 µM 98% | [13]; at 33.0 µM 97% | [13]; at 100.0 µM 98% | [14]; [17] 99% | [14]; at 50.0 µM 98.8% | [15]; at 33.0 µM 96% | [15]; at 100.0 µM 97%

CC1=CC(C)(C)SC(SSSC2=NC(C)=CC(C)(C)S2)=N1
active: [3]; at 100.0 µM 89% | [6]; at 100.0 µM 90% | [11]; at 100.0 µM 85% | [13]; at 100.0 µM 89% | [15]; at 100.0 µM 88%
inactive: [1]; at 1.2 µM -3% | [1]; at 3.7 µM -2% | [1]; at 11.0 µM 0% | [1]; at 33.0 µM 7% | [1]; at 100.0 µM 39% | [2]; at 1.2 µM -1% | [2]; at 3.7 µM -1% | [2]; at 11.0 µM 0% | [2]; at 33.0 µM 2% | [2]; at 100.0 µM 31% | [3]; at 1.2 µM -8% | [3]; at 3.7 µM 1% | [3]; at 11.0 µM 3% | [3]; at 33.0 µM 7% | [4]; at 1.2 µM -17% | [4]; at 3.7 µM -4% | [4]; [16] -6% | [4]; at 11.0 µM -4% | [4]; at 33.0 µM 1% | [4]; [17] 48% | [4]; at 50.0 µM 15.6% | [4]; at 100.0 µM 65% | [5]; at 1.2 µM -2% | [5]; at 3.7 µM -4% | [5]; [16] 0% | [5]; at 11.0 µM 0% | [5]; at 33.0 µM 8% | [5]; [17] 15% | [5]; at 50.0 µM 10.7% | [5]; at 100.0 µM 42% | [6]; at 1.2 µM -6% | [6]; at 3.7 µM -5% | [6]; at 11.0 µM -3% | [6]; at 33.0 µM 8% | [7]; [16] -10% | [7]; [17] 61% | [7]; at 50.0 µM 39.2% | [8]; at 1.2 µM -10% | [8]; at 3.7 µM -17% | [8]; at 11.0 µM -14% | [8]; at 33.0 µM -13% | [8]; at 100.0 µM 13% | [9]; [16] -9% | [9]; [17] 6% | [9]; at 50.0 µM 2.9% | [10]; at 1.2 µM -2% | [10]; at 3.7 µM -2% | [10]; [16] -1% | [10]; at 11.0 µM 1% | [10]; at 33.0 µM 1% | [10]; [17] 24% | [10]; at 50.0 µM -3.25% | [10]; at 100.0 µM 56% | [11]; at 1.2 µM -5% | [11]; at 3.7 µM -6% | [11]; at 11.0 µM -4% | [11]; at 33.0 µM 4% | [13]; at 1.2 µM -4% | [13]; at 3.7 µM -2% | [13]; at 11.0 µM 0% | [13]; at 33.0 µM 14% | [14]; [16] -4% | [14]; [17] 42% | [14]; at 50.0 µM 29.8% | [15]; at 1.2 µM -4% | [15]; at 3.7 µM 0% | [15]; at 11.0 µM 7% | [15]; at 33.0 µM 23%
